The text below walks through data of ChEMBL document CHEMBL3988442, “University of Dundee, Small-Polar-MMV Screening Library” (2021).

What all share (design): scale not given: direction of the effect not stated beside the values
The target in assay [1] is Protein translocase subunit SecA (Escherichia coli (strain K12)) (UniProt P10408). Put plainly: Assay to Identify E. coli SecA ATPase Inhibitors. The format is functional. The conditions noted are these: 30 µM.
The target of assay [2] is T1, Ubiquitin-activating enzyme e1, putative (Leishmania donovani (strain BPK282A1)) (UniProt E9BSI1).
T1 sequence (whole entry): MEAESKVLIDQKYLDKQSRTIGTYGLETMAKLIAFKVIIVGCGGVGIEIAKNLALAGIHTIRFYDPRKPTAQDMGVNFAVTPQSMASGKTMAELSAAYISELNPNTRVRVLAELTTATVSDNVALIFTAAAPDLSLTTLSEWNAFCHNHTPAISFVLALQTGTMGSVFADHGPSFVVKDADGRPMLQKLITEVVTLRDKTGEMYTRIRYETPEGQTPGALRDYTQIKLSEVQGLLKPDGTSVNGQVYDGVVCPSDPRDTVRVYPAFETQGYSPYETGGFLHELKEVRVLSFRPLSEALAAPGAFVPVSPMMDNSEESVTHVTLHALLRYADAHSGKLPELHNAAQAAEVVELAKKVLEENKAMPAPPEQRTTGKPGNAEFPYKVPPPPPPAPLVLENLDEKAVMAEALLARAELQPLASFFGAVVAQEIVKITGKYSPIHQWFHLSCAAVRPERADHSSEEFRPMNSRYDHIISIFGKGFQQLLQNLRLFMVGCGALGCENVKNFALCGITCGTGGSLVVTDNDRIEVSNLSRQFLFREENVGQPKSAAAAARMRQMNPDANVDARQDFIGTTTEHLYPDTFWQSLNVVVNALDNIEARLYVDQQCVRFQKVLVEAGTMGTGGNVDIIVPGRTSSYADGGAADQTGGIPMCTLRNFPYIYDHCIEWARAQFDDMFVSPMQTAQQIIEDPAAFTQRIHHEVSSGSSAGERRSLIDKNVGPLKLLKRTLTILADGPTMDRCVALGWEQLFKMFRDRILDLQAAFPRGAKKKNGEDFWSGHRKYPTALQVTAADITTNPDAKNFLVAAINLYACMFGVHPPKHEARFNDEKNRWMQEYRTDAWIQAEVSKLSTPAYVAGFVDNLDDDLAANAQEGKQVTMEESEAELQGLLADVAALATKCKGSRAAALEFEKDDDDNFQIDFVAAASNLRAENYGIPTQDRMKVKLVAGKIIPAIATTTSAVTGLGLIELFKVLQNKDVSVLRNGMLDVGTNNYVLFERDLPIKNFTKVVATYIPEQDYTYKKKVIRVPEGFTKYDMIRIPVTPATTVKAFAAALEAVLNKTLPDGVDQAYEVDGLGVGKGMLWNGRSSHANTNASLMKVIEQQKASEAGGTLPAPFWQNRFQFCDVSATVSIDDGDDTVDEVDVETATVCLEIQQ
Nature of the assay: Leishmania donovani Ubiquitin Activating Enzyme (LdE1). The class given is functional. The conditions noted are these: 30 µM.

Assay [3] deals with AMP-activated protein kinase, AMPK (Homo sapiens) (UniProt P54646+O43741+P54619+Q9UGJ0+Q9Y478+Q13131+Q9UGI9). Put plainly: AMP-dependent Kinase enzyme assay. An in vitro enzyme assay that detects ADP turnover that is directly proportional to AMPK activity. This uses naive AMPK that is activated during the assay with MK-8722. The class given is functional. Conditions: 30 µM.
Assay [4] deals with Sialic acid-binding Ig-like lectin 9 (Homo sapiens) (UniProt Q9Y336). Put plainly: Hs-Siglec9 ALPHAscreen SOP 20170721. The conditions noted are these: 10 µM.
A further assay concerns Trypanosoma cruzi. Put plainly: Trypanosoma cruzi phosphomannomutase and mannose-1-phosphate guanylyltransferase assay. The class given is functional. The conditions noted are these: 10 µM.
Assay [5] has as its target T2, Arginase-2, mitochondrial (Homo sapiens) (UniProt P78540).
T2 sequence (whole entry): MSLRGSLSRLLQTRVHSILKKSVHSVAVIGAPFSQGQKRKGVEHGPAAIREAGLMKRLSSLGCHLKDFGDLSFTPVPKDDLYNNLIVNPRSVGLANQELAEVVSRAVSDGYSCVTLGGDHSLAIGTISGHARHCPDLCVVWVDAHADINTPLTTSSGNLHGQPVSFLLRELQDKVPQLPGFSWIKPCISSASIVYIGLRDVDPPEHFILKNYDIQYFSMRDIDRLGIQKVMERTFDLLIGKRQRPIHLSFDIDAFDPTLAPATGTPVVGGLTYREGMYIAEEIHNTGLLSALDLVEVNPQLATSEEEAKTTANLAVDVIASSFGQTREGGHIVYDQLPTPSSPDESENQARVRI
Nature of the assay: in vitro enzyme assay to detect the production of urea directly proportional to the activity of Arginase II. Note: in the data most compounds retested in dose-response had high values. The class given is functional. The conditions noted are these: 33.3 µM.

Assay [6] addresses T3, Proteasome subunit beta (Trypanosoma cruzi) (UniProt O96673).
T3 sequence (whole entry): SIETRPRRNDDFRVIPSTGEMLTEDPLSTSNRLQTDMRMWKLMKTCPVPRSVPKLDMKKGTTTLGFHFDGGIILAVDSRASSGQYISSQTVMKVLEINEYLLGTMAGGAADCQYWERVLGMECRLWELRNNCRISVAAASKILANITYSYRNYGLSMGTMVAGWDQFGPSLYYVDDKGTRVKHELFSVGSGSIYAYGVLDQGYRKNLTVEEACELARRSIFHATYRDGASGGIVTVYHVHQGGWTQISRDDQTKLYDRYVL
Nature of the assay: Trypanosoma cruzi proteasome chymotrypsin-like activity (TcProtChymo) assay. Note: in the data most compounds retested in dose-response had high values. The conditions noted are these: 9.37 µM. The format is functional.

For the next assay, the species on record is Homo sapiens. Nature of the assay: To identify inhibition of the IFN signalling (Jak-Stat) pathway via expression of an eGFP reporter gene under the control of an IFN-stimulated response element (ISRE) containing MxA promoter. The class given is functional. Conditions: 30 µM.
Assay [7] addresses T4, Tyrosyl-tRNA synthetase, putative (Trypanosoma cruzi (strain CL Brener)) (UniProt Q4DSP6).
T4 sequence (whole entry): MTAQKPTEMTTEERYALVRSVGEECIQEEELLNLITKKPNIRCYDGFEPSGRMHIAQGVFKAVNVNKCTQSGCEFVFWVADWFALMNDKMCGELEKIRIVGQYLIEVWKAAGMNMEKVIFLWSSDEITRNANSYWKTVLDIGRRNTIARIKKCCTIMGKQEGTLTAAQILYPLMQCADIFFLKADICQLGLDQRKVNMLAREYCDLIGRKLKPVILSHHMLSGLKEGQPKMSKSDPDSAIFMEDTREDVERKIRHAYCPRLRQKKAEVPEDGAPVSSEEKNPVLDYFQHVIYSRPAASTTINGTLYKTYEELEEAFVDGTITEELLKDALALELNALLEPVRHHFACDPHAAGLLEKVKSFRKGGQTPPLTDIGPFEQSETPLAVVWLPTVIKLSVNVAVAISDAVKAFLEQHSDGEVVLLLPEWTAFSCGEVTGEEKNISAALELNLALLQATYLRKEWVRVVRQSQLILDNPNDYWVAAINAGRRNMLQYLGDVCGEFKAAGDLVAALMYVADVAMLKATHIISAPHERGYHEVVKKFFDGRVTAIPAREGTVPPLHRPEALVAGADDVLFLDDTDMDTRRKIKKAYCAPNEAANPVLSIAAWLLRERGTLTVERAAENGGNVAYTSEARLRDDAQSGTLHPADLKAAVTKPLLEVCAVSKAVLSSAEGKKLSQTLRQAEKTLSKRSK
Put plainly: Trypanosoma cruzi tyrosyl tRNA synthetase (TcYRS) _High Tyrosine SOP. Note: in the data most compounds retested in dose-response had high values. The format is functional. Conditions: 30 µM.

For assay [8], the target named is T4, Tyrosyl-tRNA synthetase, putative (Trypanosoma cruzi (strain CL Brener)). Put plainly: Trypanosoma cruzi tyrosyl tRNA synthetase (TcYRS) SOP. The class given is functional. The conditions noted are these: 30 µM.
For assay [9], the target named is Chromo domain-containing protein 1 (Saccharomyces cerevisiae (strain ATCC 204508 / S288c) (Baker's yeast)) (UniProt P32657). Put plainly: ScCHD-1 Enzyme Inhibition Assay. Note: in the data most compounds retested in dose-response had high values. The format is functional. The conditions noted are these: 30 µM.

For some of these results: Potency and affinity values are given separately.

Chain of Protein translocase subunit SecA (Escherichia coli (strain K12)) (P10408 whole entry): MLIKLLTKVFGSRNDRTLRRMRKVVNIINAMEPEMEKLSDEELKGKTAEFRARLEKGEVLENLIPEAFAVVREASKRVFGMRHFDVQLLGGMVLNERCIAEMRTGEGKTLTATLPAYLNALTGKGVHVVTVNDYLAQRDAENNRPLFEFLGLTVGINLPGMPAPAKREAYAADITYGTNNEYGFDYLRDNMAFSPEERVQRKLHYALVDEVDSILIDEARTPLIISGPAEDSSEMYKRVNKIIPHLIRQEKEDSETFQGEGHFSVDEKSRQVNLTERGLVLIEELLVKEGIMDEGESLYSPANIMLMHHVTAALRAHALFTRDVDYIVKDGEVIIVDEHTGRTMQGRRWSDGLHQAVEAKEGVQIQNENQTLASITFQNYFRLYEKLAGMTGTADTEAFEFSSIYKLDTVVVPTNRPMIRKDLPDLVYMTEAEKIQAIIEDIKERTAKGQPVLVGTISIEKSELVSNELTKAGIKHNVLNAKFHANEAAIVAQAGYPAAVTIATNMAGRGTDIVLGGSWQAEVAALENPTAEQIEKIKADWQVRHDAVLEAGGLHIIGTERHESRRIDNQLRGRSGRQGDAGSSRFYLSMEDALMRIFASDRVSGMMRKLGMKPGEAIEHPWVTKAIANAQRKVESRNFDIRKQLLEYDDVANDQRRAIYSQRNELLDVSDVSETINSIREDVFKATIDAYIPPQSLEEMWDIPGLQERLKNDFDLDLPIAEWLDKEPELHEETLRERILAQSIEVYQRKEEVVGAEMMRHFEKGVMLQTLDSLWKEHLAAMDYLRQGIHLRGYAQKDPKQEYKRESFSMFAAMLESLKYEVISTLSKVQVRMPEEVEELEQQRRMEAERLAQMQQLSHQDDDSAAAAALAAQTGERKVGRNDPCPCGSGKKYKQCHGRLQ
Chain of Chromo domain-containing protein 1 (Saccharomyces cerevisiae (strain ATCC 204508 / S288c) (Baker's yeast)) (P32657 whole entry, the tested form may be a part): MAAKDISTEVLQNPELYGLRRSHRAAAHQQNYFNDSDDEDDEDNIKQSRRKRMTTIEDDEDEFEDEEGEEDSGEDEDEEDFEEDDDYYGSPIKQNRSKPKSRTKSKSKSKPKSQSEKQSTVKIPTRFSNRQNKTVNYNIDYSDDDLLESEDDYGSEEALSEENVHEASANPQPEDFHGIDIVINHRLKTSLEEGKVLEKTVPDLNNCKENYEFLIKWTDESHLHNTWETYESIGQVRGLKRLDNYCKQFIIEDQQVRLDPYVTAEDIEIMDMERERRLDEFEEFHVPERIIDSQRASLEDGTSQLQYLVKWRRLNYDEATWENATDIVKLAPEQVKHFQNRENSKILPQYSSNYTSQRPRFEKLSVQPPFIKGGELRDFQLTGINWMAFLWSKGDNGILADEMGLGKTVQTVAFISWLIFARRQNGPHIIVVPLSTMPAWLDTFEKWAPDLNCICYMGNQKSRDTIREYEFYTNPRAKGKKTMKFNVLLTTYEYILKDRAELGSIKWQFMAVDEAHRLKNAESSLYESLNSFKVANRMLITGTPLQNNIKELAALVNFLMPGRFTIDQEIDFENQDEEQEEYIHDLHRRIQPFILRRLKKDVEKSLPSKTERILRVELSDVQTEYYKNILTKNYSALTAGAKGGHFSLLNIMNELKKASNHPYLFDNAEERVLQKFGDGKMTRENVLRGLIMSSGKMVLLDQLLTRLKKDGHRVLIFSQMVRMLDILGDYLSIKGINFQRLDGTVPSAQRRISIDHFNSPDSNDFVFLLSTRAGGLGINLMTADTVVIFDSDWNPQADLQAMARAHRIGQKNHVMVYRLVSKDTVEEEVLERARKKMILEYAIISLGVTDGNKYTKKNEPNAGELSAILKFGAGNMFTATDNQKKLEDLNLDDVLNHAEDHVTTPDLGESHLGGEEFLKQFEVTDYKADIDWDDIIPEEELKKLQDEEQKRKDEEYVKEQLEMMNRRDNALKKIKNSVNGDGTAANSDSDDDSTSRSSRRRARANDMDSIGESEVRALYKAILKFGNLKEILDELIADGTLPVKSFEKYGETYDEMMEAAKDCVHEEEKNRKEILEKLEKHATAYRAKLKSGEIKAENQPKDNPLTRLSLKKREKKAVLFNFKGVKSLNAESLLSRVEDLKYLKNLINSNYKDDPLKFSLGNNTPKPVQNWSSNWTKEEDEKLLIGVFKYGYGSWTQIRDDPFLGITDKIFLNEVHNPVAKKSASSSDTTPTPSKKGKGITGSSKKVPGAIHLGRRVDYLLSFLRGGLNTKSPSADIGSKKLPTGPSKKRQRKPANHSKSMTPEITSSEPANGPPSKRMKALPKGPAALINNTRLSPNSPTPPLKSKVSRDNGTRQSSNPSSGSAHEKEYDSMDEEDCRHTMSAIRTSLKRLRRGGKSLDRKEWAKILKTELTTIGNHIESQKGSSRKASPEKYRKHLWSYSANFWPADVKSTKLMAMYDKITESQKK
Chain of Sialic acid-binding Ig-like lectin 9 (Homo sapiens) (Q9Y336 whole entry): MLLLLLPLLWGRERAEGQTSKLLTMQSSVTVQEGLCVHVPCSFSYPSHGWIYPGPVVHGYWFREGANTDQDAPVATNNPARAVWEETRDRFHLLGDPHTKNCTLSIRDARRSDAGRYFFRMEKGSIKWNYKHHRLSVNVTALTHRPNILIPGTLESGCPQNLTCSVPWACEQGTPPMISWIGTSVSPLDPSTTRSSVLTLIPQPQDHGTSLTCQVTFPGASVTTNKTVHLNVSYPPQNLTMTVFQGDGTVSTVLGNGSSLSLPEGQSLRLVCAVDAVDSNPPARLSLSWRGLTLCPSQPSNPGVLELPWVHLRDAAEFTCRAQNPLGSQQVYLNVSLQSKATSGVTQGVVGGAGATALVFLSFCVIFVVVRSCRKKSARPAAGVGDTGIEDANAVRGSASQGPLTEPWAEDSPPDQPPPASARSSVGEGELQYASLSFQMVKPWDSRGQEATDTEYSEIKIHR

For the molecule `Cc1noc2ncc(C(=O)NCC3CCOC3)cc12` (stereo not drawn), the Percent Effect in [1] is -4.3%; in assay [2] it was 0%; in [3], -6.17%; in assay [4], -5.94%; in the assay on Trypanosoma cruzi, -6.96%; in [5], 1.53%. The Percent Effect in assay [6] was 6.35%; in the assay filed under Homo sapiens, 26.5%; in [7] it was 2.45%; in assay [8] it was 0%; in [9] it was -12.5%.
In the case of `Cc1cc(F)cc(S(=O)(=O)NCCCN2CCC(O)CC2)c1`, the Percent Effect in assay [1] was 1.42%; in assay [2] it was 15.6%; in [3], 0.172%; in [4], 0.431%; with Trypanosoma cruzi it was -0.688%; in assay [5], 5.52%. Besides, the Percent Effect in assay [6] is 14.6%; in the assay listed under Homo sapiens, 10.8%; in assay [7], 7.53%; in [8], 23.5%; in assay [9], 1.36%.
`CC(C)C(C(=O)N1CCCN(Cc2nccn2C)CC1)N1CCCC1` (stereo not drawn): the Percent Effect is -1.38% in assay [1]; 21.6% in assay [2]; -0.295% in assay [3]; -3.06% in assay [4]; -1.58% in the assay with Trypanosoma cruzi; -2.77% in [5]. Moreover, the Percent Effect is 10.6% in assay [6]; 20% in the assay filed under Homo sapiens; 2.97% in assay [7]; 13.4% in assay [8]; -5.79% in [9].
Consider `O=C(NC[C@H]1OC[C@@H]2CCN(C(=O)c3ccco3)C[C@@H]21)C1CC1`, for which the Percent Effect in [1] is -4.23%; in [2], 2.7%; in assay [3], 1.41%; in [4], -2.71%; in the assay with Trypanosoma cruzi it was -3.81%; in [5], 5.21%. Also, the Percent Effect in assay [6] was 10.6%; in the assay listed under Homo sapiens, -3.1%; in assay [7] it was 2.15%; in assay [8], 11.1%; in [9], -4.6%.
Consider `O=C(c1ccc[nH]1)N1C[C@H]2CN(Cc3cccc(F)c3)C(=O)[C@H]2C1`, for which the Percent Effect in assay [1] is -2.55%; in assay [2] it was 13.5%; in assay [3] it was 9.65%; in [4], -6.44%; in the assay on Trypanosoma cruzi, -2.05%; in [5], 6.05%. Also, the Percent Effect in assay [6] was 20.3%; in the assay listed under Homo sapiens, 13%; in assay [7], 0%; in [8], 7.69%; in assay [9], -2.96%.
As for `COc1ccc(C[C@H]2CN(c3nnc(C)s3)CC[C@@H]2OC)cc1`, the Percent Effect is -4.17% in assay [1]; 5.33% in assay [2]; -2.8% in [3]; -1.52% in assay [4]; 2.7% in the assay with Trypanosoma cruzi; -49.6% in [5]. Besides, the Percent Effect was 5.81% in assay [6]; 3.46% in the assay listed under Homo sapiens; -34.4% in assay [7]; 7.5% in [8]; 86.4% in [9].
In the case of `COc1ccc(-n2ccc(C(=O)N3CCC(C(N)=O)C3)n2)cc1` (stereo not drawn), the Percent Effect is -7.71% in [1]; 8.11% in [2]; -1.34% in assay [3]; 6.17% in assay [4]; -4.55% in the assay on Trypanosoma cruzi; 1.29% in assay [5]. Further, the Percent Effect in assay [6] was -1.44%; in the assay filed under Homo sapiens, 16.4%; in [7] it was 2.97%; in assay [8] it was 3.66%; in assay [9] it was -1.19%.
On to `CC(NC(=O)N(C)Cc1ccsc1)c1ccc2c(c1)OCO2` (stereo not drawn), for which the Percent Effect in [1] is -2.79%; in [2], 10.5%; in assay [3], 5%; in assay [4] it was 4.83%; in the assay on Trypanosoma cruzi, 9.59%; in assay [5] it was -4.21%. Moreover, the Percent Effect in assay [6] is 11%; in the assay filed under Homo sapiens it was 1.31%; in assay [7], 4.41%; in assay [8] it was 19.5%; in assay [9] it was -8.55%.
